Assay results published in PubChem BioAssay (NCATS).
Results filed as inconclusive are left out. The source made the active and inactive calls. Calls follow the shape of the dose curve; as a rule, active = well fitted curve in the direction sought with a large enough effect; inconclusive = small, poorly fitted or top-dose-only effect, or another doubt; inactive = no such curve, though single readings can be large; an effect the other way counts as inactive or inconclusive.

Key:
[1] = qHTS to identify inhibitors of the type 1 interferon - major histocompatibility complex class I in skeletal muscle: primary screen against the NCATS Pharmaceutical Collection (AID 1347407); conditions: human skeletal muscle cells, IFN-b-induced MHC-I HiBiT luminescence, 24 h; series mostly up to 45.9 µM;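 also: luminescence of HiBiT knocked into endogenous HLA-B as interferon-induced MHC class I level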
Procedure, shortened: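 HLA-B HiBiT myoblasts, dexamethasone-free growth medium + 4 ng/ml IFN-b; compounds pinned 1 h after seeding, […] from 46 uM; 24 h, 37 C, 5% CO2; lytic HiBiT detection, 10 min RT, luminescence.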

[2] = molecular target: Protein phosphatase 1D (Homo sapiens) (UniProt O15297); experiment: RapidFire Mass Spectrometry qHTS Assay for Modulators of WT P53-Induced Phosphatase 1 (WIP1) (AID 1347424); conditions: WIP1 dephosphorylation of phosphopeptide, RapidFire MS; series mostly up to 63 µM
Protein phosphatase 1D (Homo sapiens), sequence (O15297 whole entry, looked up): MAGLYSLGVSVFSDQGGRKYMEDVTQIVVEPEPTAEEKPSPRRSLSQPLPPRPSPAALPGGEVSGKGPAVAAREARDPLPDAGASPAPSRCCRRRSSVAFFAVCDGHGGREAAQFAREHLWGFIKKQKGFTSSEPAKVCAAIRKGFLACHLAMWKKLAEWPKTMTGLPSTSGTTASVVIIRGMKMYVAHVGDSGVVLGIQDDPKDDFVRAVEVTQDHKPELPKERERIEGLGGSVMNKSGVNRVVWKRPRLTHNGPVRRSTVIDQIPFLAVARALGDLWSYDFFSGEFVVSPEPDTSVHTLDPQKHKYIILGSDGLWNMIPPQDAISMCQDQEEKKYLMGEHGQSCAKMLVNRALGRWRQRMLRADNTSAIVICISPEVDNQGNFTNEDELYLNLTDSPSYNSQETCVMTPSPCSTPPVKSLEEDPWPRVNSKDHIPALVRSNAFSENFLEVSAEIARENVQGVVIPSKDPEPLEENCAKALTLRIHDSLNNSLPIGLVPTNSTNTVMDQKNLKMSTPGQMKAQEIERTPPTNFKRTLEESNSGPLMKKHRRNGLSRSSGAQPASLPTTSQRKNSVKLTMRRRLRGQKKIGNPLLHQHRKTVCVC
Procedure, shortened: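 RapidFire MS readout of dephosphorylated VEPPL-S-QETFS product, with 1 uM isotope-labelled peptide standard. Reaction: 10 nM WIP1, 2 uM phosphopeptide substrate, 5 min, room temperature, after 1 h compound preincubation; stopped with 0.5% formic acid.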

[3] = molecular target: Protein phosphatase 1D (Homo sapiens) (UniProt O15297); experiment: Rhodamine-PBP qHTS Assay for Modulators of WT P53-Induced Phosphatase 1 (WIP1) (AID 1347425); conditions: recombinant WIP1, Rhodamine-PBP phosphate fluorescence, real-time; series mostly up to 57.5 µM
Procedure, shortened: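 Steps: enzyme with Rh-PBP sensor and compounds, room-temperature incubation of 1 hr, baseline read, addition of VEPPL-pS-QETFS (10 uM final), kinetic fluorescence reads at 525/598 nm. Activity equals final minus baseline signal.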

[4] = Primary qHTS for inhibitors of La Crosse Virus (LACV) - induced cell death in SH-SY5Y cells (AID 1508616); conditions: SH-SY5Y LACV cytopathicity rescue, ATP luminescence, 6 d; series mostly up to 4.29 µM;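 also: top concentration of the series differs between compounds; higher means more rescue of cells from virus-induced death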
Procedure, shortened: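 Cytopathicity rescue screen: compounds pinned onto SH-SY5Y cells, which are then infected with LACV (MOI 0.01) and held 6 days at 37C. Percent activity is scaled between infected DMSO control and uninfected DMSO control.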

[5] = molecular target: Calcium and integrin-binding protein 1 (Homo sapiens) (UniProt Q99828); experiment: Primary qHTS for Identification of Calcium Integrin Binding Protein 1 (CIB1) Competitor (AID 1508620); conditions: CIB1-GST / FITC-alphaIIb peptide fluorescence polarization; series mostly up to 114 µM;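 also: GST tagged CIB1 binding a fluorescein labelled alphaIIb integrin peptide tracer; top concentration of the series differs between compounds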
Calcium and integrin-binding protein 1 (Homo sapiens), sequence (Q99828 whole entry, looked up): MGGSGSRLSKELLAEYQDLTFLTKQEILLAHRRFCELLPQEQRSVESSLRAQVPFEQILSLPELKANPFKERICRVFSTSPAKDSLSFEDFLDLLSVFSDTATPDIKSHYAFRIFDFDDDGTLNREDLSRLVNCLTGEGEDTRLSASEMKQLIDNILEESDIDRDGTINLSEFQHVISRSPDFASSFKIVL
Procedure, shortened: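 Fluorescence polarization competition: GST-tagged CIB1 (1 uM final) preincubated with compound 15 min at room temperature, then FITC-labelled alphaIIb peptide (100 nM final) added. After 15 min at room temperature, polarization read at Ex 480/Em 540.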

Measured: Potency

Cc1ccc(CCn2c3c(c4cc(Cl)ccc42)CN(C)CC3)cn1
inactive: all assays above

C[N+]1(C)CCC(OC(=O)C(O)(c2ccccc2)C2CCCC2)C1 (stereo not given)
inactive: all assays above

CN1Cc2cc(C(=O)N3CCC(C4CCNCC4)CC3)ccc2NC(CC(=O)O)C1=O (stereo not given)
inactive: all assays above

O=C(OCCN1CCOCC1)c1cccnc1Nc1cccc(C(F)(F)F)c1
inactive: all assays above

COc1ccc2c(c1)CCCC2=O
inactive: all assays above

Cc1ccccc1N1CCN(CCc2nnc3n2CCCC3)CC1
inactive: all assays above

CC(C)(C)C(=O)OCOC(=O)C1N2C(=O)CC2S(=O)(=O)C1(C)C (stereo not given)
inactive: all assays above

O=C1CCCc2c(O)cccc21
inactive: all assays above

COC(=O)c1ccc(NC(C)=O)cc1OC
inactive: all assays above

COc1cc(C(=O)NC2CCCNC2)cc(OC)c1OC (stereo not given)
inactive: all assays above

CN1CCCN=C1/C=C/c1cccs1
inactive: all assays above

COc1ccc(/C(C)=C/C(=O)O)c(OC)c1
inactive: all assays above

CCCc1c2oc(C(=O)O)cc(=O)c2cc2c(=O)cc(C(=O)O)n(CC)c12
inactive: all assays above
